Results reported in PubChem BioAssay.
Calls of active or inactive are those of the source.

What was measured:
Albumin (Bos taurus) = Albumin (Bos taurus) (UniProt P02769); test: compounds binding labelled BSA control protein – biochemical, small-molecule microarray, Alexa647 label, 635/667 nm fluorescence, artefact control for SMM control protein annotation, profiling panel (AID 1118); conditions: BSA-A647 binding, fluorescence 635 nm, higher = more signal;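 also: score merges 667 nm emission intensity and signal-to-noise per printed compound spot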
Chain of Albumin (Bos taurus) (P02769 whole entry, looked up): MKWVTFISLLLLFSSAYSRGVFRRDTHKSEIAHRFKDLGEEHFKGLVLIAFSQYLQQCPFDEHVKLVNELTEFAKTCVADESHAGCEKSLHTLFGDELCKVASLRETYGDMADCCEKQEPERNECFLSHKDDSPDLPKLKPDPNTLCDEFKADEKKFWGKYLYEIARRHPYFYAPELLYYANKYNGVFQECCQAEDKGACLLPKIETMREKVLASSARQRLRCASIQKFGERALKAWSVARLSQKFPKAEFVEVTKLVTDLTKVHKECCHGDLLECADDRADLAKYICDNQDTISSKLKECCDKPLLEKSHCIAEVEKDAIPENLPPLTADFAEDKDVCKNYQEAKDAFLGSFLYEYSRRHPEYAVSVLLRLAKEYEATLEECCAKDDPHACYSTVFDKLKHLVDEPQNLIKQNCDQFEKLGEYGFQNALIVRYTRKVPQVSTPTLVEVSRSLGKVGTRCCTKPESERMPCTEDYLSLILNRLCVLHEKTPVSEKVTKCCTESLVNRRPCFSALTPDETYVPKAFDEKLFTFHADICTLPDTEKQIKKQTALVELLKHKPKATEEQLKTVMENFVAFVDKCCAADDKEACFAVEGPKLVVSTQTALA

[1] = probe aXIP binding to arrayed compounds – biochemical, NeuroSMM set, 635/667 nm fluorescence, primary screen (AID 1119); conditions: small-molecule microarray, higher = more signal, called active from +8 up or from −8 down;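 also: probe is the protein aXip251-270 applied at 1 µg/mL to compound-printed slides; binding of probe to printed compounds measured as 667 nm fluorescence plus signal to noise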
[2] = probe aNOTCH3 binding on compound microarray – biochemical, small-molecule microarray, 635/667 nm fluorescence, primary screen (AID 1120); conditions: higher = more signal;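 also: probe is a biotin-tagged antibody raised against NOTCH3 rather than NOTCH3 protein; score merges spot fluorescence near 667 nm with spot signal to noise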
[3] = probe aNOTCH2 binding on compound microarray – biochemical, small-molecule microarray, 635/667 nm fluorescence, primary screen (AID 1121); conditions: higher = more signal;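 also: score merges feature fluorescence read at 667 nm with its signal to noise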
[4] = target: Carbonic anhydrase 2 (Homo sapiens) (UniProt P00918); test: compounds binding carbonic anhydrase 2 – biochemical, small-molecule microarray, Alexa647-labelled CAII, profiling panel (AID 1122); conditions: CAII-A647 binding fluorescence, higher = more signal
[5] = COS7 lysate on small-molecule microarray, probe aHis, 635 nm (AID 1123); conditions: COS7 cell lysate, fluorescence, higher = more signal;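 also: z-score combines 667nm fluorescence intensity with signal-to-noise per printed compound spot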
[6] = probe aLAP1 signal on lysate-treated microarray – cell lysate, small-molecule microarray, COS7 lysate, primary screen (AID 1124); conditions: probe aLAP1, fluorescence, higher = more signal;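 also: lysate comes from COS7 cells expressing LAP1 and is applied at 0.3 µg/mL; score merges spot fluorescence near 667 nm with signal-to-noise over triplicate slides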
Sam68 (KHDRBS1) = test: compounds binding KHDRBS1 protein – biochemical, small-molecule microarray, 635 nm fluorescence, primary screen (AID 1125); conditions: higher = more signal;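 also: score merges 667 nm channel intensity with signal to noise over triplicate slides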
[7] = system: Chordin-like protein 2 (CHRDL2); test: compounds binding chordin-like 2 – biochemical, small-molecule microarray, 635 nm fluorescence, primary screen (AID 1126); conditions: fluorescence 635 nm, higher = more signal;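 also: printed compound slides probed with Chrdl2 protein at 4 µg/mL for 1 h at 4 C; score merges 667 nm emission intensity with signal to noise over three replicate slides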
[8] = target: Concanavalin-A (Canavalia ensiformis) (UniProt P02866); test: compounds binding concanavalin A lectin – biochemical, small-molecule microarray, Alexa647 label, 635 nm, artefact control for SMM control protein annotation, primary screen (AID 1127); conditions: ConA-A647 binding fluorescence, higher = more signal;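 also: z combines 667 nm emission intensity with signal-to-noise across three replicate slides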
Chain of Concanavalin-A (Canavalia ensiformis) (P02866 whole entry, looked up): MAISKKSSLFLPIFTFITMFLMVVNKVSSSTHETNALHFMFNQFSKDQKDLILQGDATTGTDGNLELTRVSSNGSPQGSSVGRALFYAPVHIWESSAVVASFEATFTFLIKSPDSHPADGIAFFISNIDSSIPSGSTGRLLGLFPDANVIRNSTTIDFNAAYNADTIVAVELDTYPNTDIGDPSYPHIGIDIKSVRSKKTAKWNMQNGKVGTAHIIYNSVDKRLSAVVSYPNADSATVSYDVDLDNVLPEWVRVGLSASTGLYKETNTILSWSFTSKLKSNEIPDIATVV

[9] = compounds binding Alexa647 anti-His antibody – biochemical, small-molecule microarray, 635 nm fluorescence, artefact control for SMM control protein annotation, primary screen (AID 1128); conditions: higher = more signal;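 also: score merges feature fluorescence with signal-to-noise for each printed compound spot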
[10] = system: Human papillomavirus type 1a E7 protein (residues 1-88); test: HPV1a E7 small-molecule binders, primary screen, biochemical, small-molecule microarray, residues 1-88, 635 nm (AID 1129); conditions: small-molecule microarray binding, fluorescence 635 nm; higher = more signal
[11] = target: Focal adhesion kinase 1 (Homo sapiens) (UniProt Q05397); test: PTK2 protein binding on printed compound slides – biochemical, small-molecule microarray, 635/667 nm fluorescence, BSA, DTT, primary screen (AID 1130); conditions: 635 nm fluorescence, higher = more signal;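 also: composite of spot emission at 667 nm and signal to noise over triplicate slides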
Chain of Focal adhesion kinase 1 (Homo sapiens) (Q05397 whole entry, looked up): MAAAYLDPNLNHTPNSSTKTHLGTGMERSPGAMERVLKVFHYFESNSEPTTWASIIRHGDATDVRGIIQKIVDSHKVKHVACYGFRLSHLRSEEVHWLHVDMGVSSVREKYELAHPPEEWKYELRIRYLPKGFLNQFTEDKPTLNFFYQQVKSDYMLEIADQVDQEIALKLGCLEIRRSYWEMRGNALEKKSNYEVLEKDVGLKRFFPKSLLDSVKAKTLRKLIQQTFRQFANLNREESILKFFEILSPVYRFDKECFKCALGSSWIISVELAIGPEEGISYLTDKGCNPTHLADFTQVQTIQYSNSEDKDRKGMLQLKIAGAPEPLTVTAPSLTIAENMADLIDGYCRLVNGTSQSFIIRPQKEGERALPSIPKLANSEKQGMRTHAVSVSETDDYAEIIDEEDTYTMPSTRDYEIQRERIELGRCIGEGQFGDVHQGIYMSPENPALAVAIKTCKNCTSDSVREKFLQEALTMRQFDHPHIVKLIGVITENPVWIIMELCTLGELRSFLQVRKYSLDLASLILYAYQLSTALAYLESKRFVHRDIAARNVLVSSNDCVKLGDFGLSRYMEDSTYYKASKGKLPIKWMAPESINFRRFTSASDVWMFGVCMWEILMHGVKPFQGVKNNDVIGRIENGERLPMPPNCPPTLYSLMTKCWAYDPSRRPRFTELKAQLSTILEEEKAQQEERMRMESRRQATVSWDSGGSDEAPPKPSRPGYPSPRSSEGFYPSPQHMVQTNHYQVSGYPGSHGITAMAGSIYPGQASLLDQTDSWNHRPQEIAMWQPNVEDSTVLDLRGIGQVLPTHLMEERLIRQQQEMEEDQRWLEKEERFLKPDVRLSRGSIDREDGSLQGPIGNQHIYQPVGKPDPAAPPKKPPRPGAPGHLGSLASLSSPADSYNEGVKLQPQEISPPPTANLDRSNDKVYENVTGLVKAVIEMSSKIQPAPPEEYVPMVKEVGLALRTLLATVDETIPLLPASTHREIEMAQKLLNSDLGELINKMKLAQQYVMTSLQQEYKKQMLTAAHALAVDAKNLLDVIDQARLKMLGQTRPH

[12] = system: Fibrinogen (Alexa647-labelled); test: Alexa647-fibrinogen binding to printed small molecules – biochemical, small-molecule microarray, 635/667 nm fluorescence, artefact control for SMM control-protein annotation, profiling panel (AID 1131); conditions: fibrinogen-A647 binding fluorescence, higher = more signal;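 also: z-score merges 667 nm fluorescence with per-spot signal-to-noise over triplicate slides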
[13] = target: Follistatin (Homo sapiens) (UniProt P19883); test: FST protein binding to printed compounds – biochemical, small-molecule microarray, 635/667 nm fluorescence, primary screen (AID 1132); conditions: 635 nm fluorescence, higher = more signal
Chain of Follistatin (Homo sapiens) (P19883 whole entry, looked up): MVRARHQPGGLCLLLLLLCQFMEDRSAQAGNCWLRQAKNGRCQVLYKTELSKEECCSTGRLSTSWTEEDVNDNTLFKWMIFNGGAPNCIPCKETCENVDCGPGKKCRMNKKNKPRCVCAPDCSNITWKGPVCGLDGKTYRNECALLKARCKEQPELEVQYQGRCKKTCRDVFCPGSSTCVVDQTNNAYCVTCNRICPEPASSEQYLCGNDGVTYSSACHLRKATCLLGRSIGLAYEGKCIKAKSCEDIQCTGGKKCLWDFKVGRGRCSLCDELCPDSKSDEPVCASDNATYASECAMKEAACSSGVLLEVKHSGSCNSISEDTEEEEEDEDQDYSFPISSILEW

[14] = target: Fibroblast growth factor 2 (Homo sapiens) (UniProt P09038); test: basic fibroblast growth factor binding to printed compounds – biochemical, small-molecule microarray, 635/667 nm fluorescence, primary screen (AID 1133); conditions: FGF2, fluorescence 635/667, higher = more signal
Chain of Fibroblast growth factor 2 (Homo sapiens) (P09038 whole entry, looked up): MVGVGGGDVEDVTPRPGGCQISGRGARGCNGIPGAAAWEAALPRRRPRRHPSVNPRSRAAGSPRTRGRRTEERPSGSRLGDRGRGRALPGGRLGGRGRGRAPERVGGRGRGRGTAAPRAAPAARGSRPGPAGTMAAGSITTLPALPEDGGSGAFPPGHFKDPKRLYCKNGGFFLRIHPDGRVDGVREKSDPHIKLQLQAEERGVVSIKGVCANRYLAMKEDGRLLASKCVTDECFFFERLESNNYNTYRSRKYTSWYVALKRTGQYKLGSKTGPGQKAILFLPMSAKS

[15] = JC-1 mitochondrial potential readout, lung cancer cells – cell-based, A549, JC-1 fluorescence, basal, 24 h, 100 nL, profiling panel (AID 1138); conditions: higher = more signal;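 also: A549 lung adenocarcinoma cells under basal conditions with no added stimulus; test concentration not given here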
Lefty1 = Lefty1 protein binding to printed compounds – biochemical, small-molecule microarray, 635/667 nm fluorescence, primary screen (AID 1139); conditions: fluorescence 635/667, higher = more signal
[16] = system: wheat germ agglutinin (Triticum aestivum), Alexa647-labelled; test: Alexa647-WGA lectin binding to printed small molecules – biochemical, small-molecule microarray, 635/667 nm fluorescence, artefact control for SMM control-protein annotation, profiling panel (AID 1140); conditions: WGA-A647 binding, 635 nm fluorescence, higher = more signal;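 also: score merges 667 nm feature emission with signal to noise over triplicate slides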
[17] = target: Luciferin 4-monooxygenase (Photinus pyralis) (UniProt P08659); test: inhibition of purified Photinus pyralis luciferase – biochemical, luminescence, purified enzyme, 2006 set, primary screen (AID 1141); conditions: purified firefly luciferase, SteadyGlo luminescence, 30 min; higher = more signal, called active from +8 up or from −8 down;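 also: cell-free assay with purified firefly luciferase at 100 ng per well in PBS; test concentration not given here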
Chain of Luciferin 4-monooxygenase (Photinus pyralis) (P08659 whole entry, looked up): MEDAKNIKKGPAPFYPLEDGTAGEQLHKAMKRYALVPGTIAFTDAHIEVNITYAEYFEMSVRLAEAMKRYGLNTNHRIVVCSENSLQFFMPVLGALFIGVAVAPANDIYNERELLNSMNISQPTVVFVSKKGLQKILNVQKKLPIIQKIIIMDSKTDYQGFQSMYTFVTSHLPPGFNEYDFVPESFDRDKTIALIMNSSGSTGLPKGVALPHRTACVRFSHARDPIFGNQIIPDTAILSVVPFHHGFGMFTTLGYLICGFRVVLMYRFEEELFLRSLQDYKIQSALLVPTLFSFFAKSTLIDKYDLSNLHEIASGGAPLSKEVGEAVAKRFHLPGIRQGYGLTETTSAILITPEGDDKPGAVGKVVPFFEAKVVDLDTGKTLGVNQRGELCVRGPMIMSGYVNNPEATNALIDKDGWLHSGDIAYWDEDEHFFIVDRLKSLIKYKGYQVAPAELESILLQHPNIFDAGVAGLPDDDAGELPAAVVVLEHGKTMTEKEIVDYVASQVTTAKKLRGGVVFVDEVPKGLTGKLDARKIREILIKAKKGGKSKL

| Compound | composite z-score (Albumin (Bos taurus)) | composite Z-score [1] | composite z-score [2] | composite z-score [3] | composite z-score [4] | composite z-score [5] | composite z-score [6] | composite z-score (Sam68 (KHDRBS1)) | composite z-score [7] | composite z-score [8] | composite z-score [9] | composite z-score [10] | composite z-score [11] | composite z-score [12] | composite z-score [13] | composite z-score [14] | z-score [15] | composite z-score (Lefty1) | composite z-score [16] | z-score [17] |
| --- | --- | --- | --- | --- | --- | --- | --- | --- | --- | --- | --- | --- | --- | --- | --- | --- | --- | --- | --- | --- |
| COCCCNC(=O)[C@@]1(c2ccc([N+](=O)[O-])cc2)CC(=O)N(C2CCCCC2)[C@@H]1c1ccc(CO)cc1 | 0.502 | -0.0867 (inactive) | -0.391 | -0.272 | 0.672 | 2.28 | 1.63 | 0.0163 | -0.264 | -0.194 | 1.13 | 0.542 | 0.643 | -0.523 | -0.0809 | 0.269 | 0.612 | -1.4 | -0.273 | -0.501 (inactive) |
| C[C@]1(C(=O)NCCN2CCOCC2)c2ccccc2C(=O)N(Cc2ccccc2)[C@H]1c1ccc(CO)cc1 | -0.0435 | -0.61 (inactive) | -0.257 | -0.154 | 0.733 | 0.652 | 0.389 | -0.791 | -0.479 | 0.657 | 1.6 | -0.385 | -0.43 | -0.665 | 0.0342 | -0.256 | -1.19 | -0.718 | -0.208 | 1.47 (inactive) |
| CCCCCCc1nc(-c2cc(C)c(OC)c(C)c2)cc2c1[Si](C(C)C)(C(C)C)O[C@H]2c1ccccc1 | -0.0154 | -0.315 (inactive) | -0.194 | -0.0191 | -0.398 | -0.301 | -0.136 | -0.728 | -0.182 | -0.152 | -0.36 | -0.341 | -0.272 | -0.399 | 0.0128 | -0.683 | -0.705 | -0.0906 | -0.372 | 0.844 (inactive) |
| C[C@@H]1NC(=O)CC=C[C@@H](C)[C@@H]2C=C[C@H](O)[C@@H](COC(=O)[C@H](C)NC(=O)CC=C[C@@H](C)[C@@H]3C=C[C@H](O)[C@@H](COC1=O)O3)O2 | -0.942 | -0.0764 (inactive) | -0.0328 | -0.179 | -0.0551 | -0.384 | -0.0401 | -0.116 | 0.786 | -1.2 | -0.689 | -0.453 | 0.365 | -0.917 | 1.29 | 0.859 | -0.0173 | 1.41 | -0.833 | -0.595 (inactive) |
